ALDH1A1 block – ALDH1A1 (human) enzyme inhibition. P00352. Potency, µM (series often up to 75.3 µM), without a hit: at the highest dose activity, negative = inhibition, actives largely listed as inhibitors. 220,000 tested, 7.3% active. Purified ALDH1A1, NADH fluorescence, propionaldehyde substrate. AID 1030;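 note: plate controls were no enzyme wells and a reference inhibitor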
Target sequence (P00352 whole entry, looked up): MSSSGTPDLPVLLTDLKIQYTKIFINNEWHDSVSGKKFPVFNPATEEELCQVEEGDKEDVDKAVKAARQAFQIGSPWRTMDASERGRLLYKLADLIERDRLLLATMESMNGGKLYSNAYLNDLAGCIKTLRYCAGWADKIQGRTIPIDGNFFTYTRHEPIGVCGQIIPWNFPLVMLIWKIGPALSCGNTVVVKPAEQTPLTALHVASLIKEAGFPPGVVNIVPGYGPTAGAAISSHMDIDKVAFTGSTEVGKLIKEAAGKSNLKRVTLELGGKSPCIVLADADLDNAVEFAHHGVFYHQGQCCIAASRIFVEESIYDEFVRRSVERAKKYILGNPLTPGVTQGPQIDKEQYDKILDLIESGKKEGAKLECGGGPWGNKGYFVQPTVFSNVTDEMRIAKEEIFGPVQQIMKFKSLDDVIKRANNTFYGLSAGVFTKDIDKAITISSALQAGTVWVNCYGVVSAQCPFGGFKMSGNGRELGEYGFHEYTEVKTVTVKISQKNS
Tau FP inhib – inhibitors of human tau fibril formation; P10636; K18 P301L tau heparin fibrillization, Alexa594 FP, 6 h; AID 1468; 280,000 tested, 0.39% active; Potency, µM (titrated, usually from 57.7 µM), for the others: top-dose activity, negative = inhibition, usual class: inhibitors; active = well fitted curve in the direction sought with a large enough effect; inconclusive = small, poorly fitted or top-dose-only effect, or another doubt; inactive = no such curve, though single readings can be large; an effect the other way counts as inactive or inconclusive; note: nearly all actives have a fitted effect of over 55% in size
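Quantitative HTS format: compounds meet 15 uM recombinant K18 P301L tau and Alexa 594-tau tracer in 100 mM sodium acetate pH 7; 20 uM heparin triggers fibrillization at 37 C over 6 hr; FP gives the signal.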
HPGD inh – inhibitors of human 15-hydroxyprostaglandin dehydrogenase (HPGD); P15428; purified HPGD, NADH fluorescence kinetic, PGE2 substrate; Potency, µM, for the others: at the top dose activity change, negative = inhibition, usual class: inhibitors; 150,000 tested, 4.3% active; AID 894
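20 nM HPGD preincubated 15 min at room temperature with compound in 50 mM Tris-HCl pH 8, 0.01% Tween 20. Started with 1 mM NAD+ and 30 uM prostaglandin E2; NADH fluorescence (360/450 nm) read 5 times over 30-s intervals, last minus first.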
KDM4E inh – inhibitors of human JMJD2E histone demethylase; B2RXH2; JMJD2E catalytic domain, FDH-coupled NADH fluorescence (FDH is formaldehyde dehydrogenase); Potency, µM (titrated, usually from 57.1 µM), inactives show at the highest dose activity change, negative = inhibition, usual class: inhibitors; 230,000 tested, 1.6% active; AID 2147;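 note: 0% = wells with enzyme and -100% = buffer wells without enzyme; nearly all actives have a fitted effect of over 50% in size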
Tau fluor cs – counter-screen for tau fibril formation inhibitors. tau K18 P301L Alexa594 fluorescence, heparin fibrillization. Potency, µM (doses to about 57.7 µM), without a hit: at the top dose activity change, negative = decrease. 280,000 tested, 0.93% active; active = well fitted curve in the direction sought with a large enough effect; inconclusive = small, poorly fitted or top-dose-only effect, or another doubt; inactive = no such curve, though single readings can be large; an effect the other way counts as inactive or inconclusive; note: nearly all actives have a fitted effect of over 55% in size
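Human K18 P301L tau (15 uM unlabeled plus 0.24 uM Alexa 594-labeled, final) in 100 mM sodium acetate pH 7 was mixed with compound and 20 uM heparin and incubated 6 hr at 37 C.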
Tau fibril ThT – inhibitors of human tau fibril formation, thioflavin T binding | P10636 | recombinant tau K18 P301L (four-repeat tau fragment), heparin-induced fibrillization, ThT fluorescence | Potency, µM (top dose mostly 57.4 µM), without a hit: at the highest dose activity, negative = inhibition, usual class: inhibitors | 270,000 tested, 2.1% active | AID 1460; active = well fitted curve in the direction sought with a large enough effect; inconclusive = small, poorly fitted or top-dose-only effect, or another doubt; inactive = no such curve, though single readings can be large; an effect the other way counts as inactive or inconclusive; note: nearly all actives have a fitted effect of over 55% in size
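Heparin-induced (20 uM) aggregation of recombinant human K18 P301L tau, 15 uM unlabeled with 0.24 uM labeled, pH 7 acetate buffer, 6 hr at 37 C with compound. Fibrils quantified by 30 uM ThT fluorescence after 1 hr ambient incubation.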
Starred values were filed as active, the others as inactive; ? = inconclusive; / = no result shown; [ ] = dose if it differs, or a comment. Shown are actives, neighbours in structure and some others; about 9.9% of the full set was active somewhere. Unless noted, calls come from the whole dose curve; as a rule, active = well fitted inhibition curve with a large enough effect (not every such curve was filed as active); inconclusive = small, poorly fitted or top-dose-only effect, or another doubt; inactive = no such curve, though single readings can be large or run the other way. Unless noted, % is set by controls: 0 for no effect and ±100 for the full control effect; potency is the fitted concentration of half-maximal effect.

SMILES | ALDH1A1 block | Tau FP inhib | HPGD inh | KDM4E inh | Tau fluor cs | Tau fibril ThT
CCS(=O)(=O)C1=NN2C(=N)/C(=C\c3ccc(SCc4ccco4)o3)C(=O)N=C2S1 | 1.8µM* | -21% | / | ? | ? | 14µM*
Nc1c(C(=O)Nc2ccc(F)c(F)c2)sc2nc(-c3ccncc3)ccc12 | / | 7% | / | / | ? | ?
CCNc1sc(C(=O)c2cccs2)c(N)c1-c1nc2ccccc2s1 | ? | -4% | -18% | -5% | ? | 8.9µM*
Cc1nc2sccn2c1-c1nc(-c2cc3ccccc3o2)cs1 | ? | -4% | -15% | -7% | -16% | ?
CCOC(=O)c1[nH]c(C=O)c(C(=O)OCC)c1C | ? | -7% | / | -1% | -21% | -2%
COc1ccccc1Nc1c2c(nc3ccc(NC(=O)/C=C/c4cccc(OC)c4OC)cc13)CCCC2 | / | -4% | / | / | ? | 14µM*
O=C(NN=C1c2ccccc2-c2ccccc21)c1ccccc1 | ? | ? | -7% | -26% | -22% | 22µM*
COc1ccc(-n2nnnc2SCC(=O)c2ccc(O)c(O)c2)cc1 | -14% | 13% | 25µM* | 11µM* | -26% | -17%
COc1ccc(NS(=O)(=O)c2ccc(NC(=S)NC(=O)c3cccnc3)cc2)nn1 | 15µM* | -5% | / | 1% | -3% | -13%
Cc1cccc(-n2c(Cn3nc(C)c([N+](=O)[O-])c3C)n[nH]c2=S)c1 | 25µM* | -1% | -25% | -4% | -4% | -12%
CC(=O)CCc1oc2ccc(C)cc2c1-c1ccccc1 | / | 6% | / | 7% | -10% | -4%
COc1cccc(/C=C/C(=O)c2c(O)cc(C)oc2=O)c1O | 6% | -4% | -18% | -25% | -27% | ?
O=C(NCc1ccccc1)C1CCN(S(=O)(=O)c2cc([N+](=O)[O-])ccc2Cl)CC1 | 25µM* | 12% | -10% | -15% | -12% | -2%
CN=c1scc(-c2ccc(F)cc2)n1/N=C/c1ccc(O)c(O)c1 | ? | -1% | / | 28µM* | 18µM*[quencher] | 10µM*
COc1cc2ccc(=O)oc2c(CC=C(C)C)c1OC | / | -11% | / | ? | -9% | -5%
COc1cc(NC(=O)c2cccc(C)c2)c(OC)cc1NC(=O)CN1CCCCC1 | ? | 14% | / | -18% | -16% | -16%
CCN(CC)S(=O)(=O)c1ccc2[nH]cc(C(=O)NCCN3CCCCCC3)c(=O)c2c1 | ? | 0% | ? | ? | -12% | -5%
CCc1ccc(OCC(=O)c2c(O)c3ccccc3oc2=O)cc1 | ? | 0% | / | ? | 0% | -4%
O=C(NC(NC(=S)Nc1ccc(Cl)cc1Cl)C(Cl)(Cl)Cl)c1cccc([N+](=O)[O-])c1 (stereo unspecified) | 18µM* | -10% | -14% | -2% | ? | -12%
Oc1ccc2ccccc2c1C1Nc2cccc3cccc(c23)N1 | ? | -2% | -29% | 28µM* | 14µM*[quencher] | 28µM*
CC(=O)Nc1ccc(S(=O)(=O)N(C)c2ccccc2)cc1 | 1% | -3% | -12% | 2% | -7% | -6%
CC(N)(Cc1ccc(O)c(O)c1)C(=O)O (stereo unspecified) | 2.2µM* | ? | 10µM* | 3.5µM* | ? | 4µM*
Cc1ccc(NC(=S)NC(=O)c2ccc(F)cc2)cc1S(=O)(=O)Nc1ccccc1Cl | 13µM* | -26% | -10% | -3% | -29% | -2%
COc1cccc(-n2c(CN3CCN(c4cccc(C)c4)C(C)C3)nc3ccc([N+](=O)[O-])cc3c2=O)c1 (stereo unspecified) | ? | 9% | -8% | -15% | -22% | -19%
O=C(c1ccco1)N1CCC2(CCCN(Cc3ccncc3)C2)CC1 | ? | / | -1% | / | / | /
O=C(N/N=C/c1cn(-c2cccs2)nc1-c1ccccc1)c1ccc(O)cc1 | ? | ? | ? | ? | 10µM*[quencher] | 5%
Cc1nc2cc(N=NC3=C(O)CCCC3=O)ccc2s1 | ? | -4% | -11% | -6% | -26% | 16µM*
Cc1ccc(C(=O)c2ccccc2C(=O)OCC(=O)NC(C)(C)C)cc1 | ? | 9% | / | 2% | 1% | 4%
